Assay results taken from PubChem BioAssay AID1159580 (chemical genetic matrix, 2015).
In all, about 5,500 compounds went through this assay and about 2,000 (36%) were called active. Another 18% or so got no clear call; they are omitted. Cut-off read from the data, not from the text of the source: active = normalized growth mostly below about 0.91 (no sharp cut-off); inconclusive = no clear call, values can overlap the other calls; inactive = mostly above about 0.92. The list shows a part of the results.

Experiment: chemical genetic growth profiling, strain panel (AID 1159580);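 note: tested at 20 µM; growth read once vehicle control cultures reached saturation at 30 °C; 1 = growth at the plate median or of vehicle wells; lower values mean less growth of the strain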
Conditions: S. cerevisiae deletion strains, growth OD

Measured: normalized growth

C=CCN1CC[C@]23c4c5ccc(O)c4O[C@H]2/C(=N\NC(=O)c2ccccc2)CC[C@@]3(O)[C@H]1C5
inactive: locus YAL013W, strain DEP1, hits give low values 0.989 | locus YAL040C, strain CLN3, hits give low values 1.06 | locus YCL061C, strain MRC1 (second series), hits give low values 0.987 | locus YDR363W, strain ESC2, hits give low values 0.998 | locus YER002W, strain NOP16, hits give low values 1.03 | locus YGR078C, strain PAC10, hits give low values 0.985 | locus YNL153C, strain GIM3, hits give low values 0.983 | locus YNL175C, strain NOP13, hits give low values 0.993 | locus YNL197C, strain WHI3, hits give low values 0.996 | locus YNL224C, strain SQS1, hits give low values 1 | locus YOR083W, strain WHI5 (second series), hits give low values 0.991 | locus YPL241C, strain CIN2, hits give low values 0.996
